{
  "source": "ChEMBL document CHEMBL1157539",
  "about": "“Thousands of chemical starting points for antimalarial lead identification” (Nature, 2010)",
  "data": [
    {"system": "HepG2", "test": "GSK_TCMDC: Percent inhibition of human HepG2 cell line. Test compounds present at 10uM.", "assay_type": "functional", "units": {"Inhibition": "%"}, "values": [
      {"smiles": "Cc1cccc2nc(-c3cccc(-c4ccc(NC(=O)c5cccnc5)cc4)c3)[nH]c12", "Inhibition": 64},
      {"smiles": "COc1c(OC)c(OC)c2ccccc2c1CNCCCCCCNCc1c(OC)c(OC)c(OC)c2ccccc12.Cl", "Inhibition": 99},
      {"smiles": "CC1=NN(c2ccc(C)c(C)c2)C(=O)C1=NNc1cccc(-c2cccc(NC(=O)OC(C)(C)C)c2)c1O", "Inhibition": 39},
      {"smiles": "CN(Cc1ccc(NC(=O)CCC2CCN(C(=O)/C=C/c3ccc(Cl)c(Cl)c3)CC2)cc1)C1CCOCC1", "Inhibition": 10},
      {"smiles": "Cc1cccc(NC(=O)c2ccc(C(=O)NC3CCN(CC4CCCCC4)C3)cc2)c1.O=C(O)C(F)(F)F", "note": "(stereo not drawn)", "Inhibition": 17},
      {"smiles": "N#Cc1ccc(NC2(C(=O)N3CCN(c4cccc(Cl)c4)CC3)CC2)c2ccccc12", "Inhibition": 0},
      {"smiles": "Cc1cc(C)c(NC(=O)N[C@H]2CCN(CCCCCNC(=O)/C=C/c3ccc(Cl)c(Cl)c3)C2)c(C)c1", "Inhibition": 12},
      {"smiles": "CCOc1ccc(-n2nc3c(Cl)nnc(-c4ccccc4)c3c2-c2ccccc2)cc1", "Inhibition": 0},
      {"smiles": "Cc1noc(C)c1-c1ccc2c(Nc3ccccc3N3CCOCC3)c(C(=O)NCc3ccccc3)cnc2c1.Cl", "Inhibition": 23},
      {"smiles": "CC(=O)c1ccc(N2CCN(C(=O)Nc3ccc(Cl)cc3)CC2)cc1", "Inhibition": 4},
      {"smiles": "Fc1ccc2[nH]c(-c3cccc(-c4ccc(CN5CCN(c6cnccn6)CC5)cc4)c3)nc2c1.O=C(O)C(F)(F)F", "Inhibition": 19},
      {"smiles": "CN1CCN(CCCN(Cc2cccc(-c3cccc(CNC4CCCC4)c3)c2)C(=O)CCC2CCCC2)CC1.O=C(O)C(F)(F)F", "Inhibition": 35},
      {"smiles": "Cc1ccnc2nc(C(=O)Nc3cc(Cl)ccc3N3CCOCC3)nn12", "Inhibition": 0}
    ]}
  ]
}
